Experimental data taken from PubChem BioAssay (NCI).
This is part of a sample that, as a whole, favours compounds with a hit. Of some 79,000 tested, about 15% had one in any assay. Activity calls are given as the source filed them. Cut-off read from the data, not from the text of the source: active = growth inhibition above about 70%; inactive = the rest.

What was measured:
[1] = NCI Yeast Anticancer Drug Screen. Data for the rad52 strain (AID 147);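 note: 0% = growth of vehicle-treated control cultures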; details: S. cerevisiae rad52 mutant growth inhibition, stronger effect = higher value
Outline: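 Screen used a yeast mutant impaired in DNA repair. After compound exposure, growth was measured. Values reflect inhibition compared with vehicle-treated cells.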

[2] = NCI Yeast Anticancer Drug Screen. Data for the rad50EPP+ strain (AID 151);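 note: 0% = growth of vehicle-treated control cultures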; details: S. cerevisiae rad50 mutant strain, stronger effect = higher value
Outline: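 Exposing the rad50EPP+ strain to each compound, growth was compared with vehicle-only cultures to give inhibition.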

[3] = NCI Yeast Anticancer Drug Screen. Data for the mgt1 strain (AID 153); details: S. cerevisiae mgt1 mutant growth inhibition, stronger effect = higher value
Outline: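 Genetically defined yeast (mgt1) treated with compound; inhibition of growth expressed against vehicle-treated controls.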

[4] = NCI Yeast Anticancer Drug Screen. Data for the rad50 strain (AID 155);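 note: 0% = growth of vehicle-only cultures of the same strain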; details: S. cerevisiae rad50 strain growth inhibition, stronger effect = higher value
Outline: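 Relative growth inhibition (compound vs vehicle) was measured in yeast with a defined repair-gene alteration.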

[5] = NCI Yeast Anticancer Drug Screen. Data for the mec2-1 strain (AID 157); details: S. cerevisiae mec2-1 strain, stronger effect = higher value
Outline: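 Readout is yeast growth inhibition, normalised to vehicle-treated controls, in the mec2-1 strain exposed to compound.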

[6] = NCI Yeast Anticancer Drug Screen. Data for the rad14 strain (AID 159);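 note: 0% = growth of vehicle-treated control cultures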; details: S. cerevisiae rad14 strain growth inhibition, stronger effect = higher value
Outline: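 Screen for anticancer potential: a yeast strain altered in DNA damage repair is grown with compound, and reduced growth is quantified against vehicle controls.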

[7] = NCI Yeast Anticancer Drug Screen. Data for the sgs1 mgt1 strain (AID 161);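 note: 0% = growth of cultures given vehicle only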; details: S. cerevisiae sgs1 mgt1 strain, stronger effect = higher value
Outline: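 Percent growth inhibition was derived by comparing compound-exposed mutant yeast with vehicle-exposed cultures. The strain carries alterations in DNA damage repair.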

[8] = NCI Yeast Anticancer Drug Screen. Data for the CLN2oe strain (AID 163);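 note: 0% = growth of vehicle-only control cultures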; details: S. cerevisiae CLN2oe strain, stronger effect = higher value
Outline: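 Values reflect how much compound exposure reduced yeast growth, referenced to vehicle-exposed cells. Assay organism is a strain with a defined genetic change affecting cell-cycle control.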

[9] = NCI Yeast Anticancer Drug Screen. Data for the cln2 rad14 strain (AID 165);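 note: 0% = growth equal to vehicle treated cultures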; details: S. cerevisiae cln2 rad14 strain, stronger effect = higher value
Outline: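 Relative to vehicle controls, growth inhibition of compound-treated cln2 rad14 yeast was recorded.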

[10] = NCI Yeast Anticancer Drug Screen. Data for the bub3 strain (AID 167); details: S. cerevisiae bub3 mutant strain, stronger effect = higher value
Outline: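 Screening used yeast with an engineered genetic alteration affecting cell cycle control. Compound-exposed cultures were compared with vehicle cultures, and reduced growth was taken as inhibition.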

[11] = NCI Yeast Anticancer Drug Screen. Data for the wt2 strain (AID 169);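 note: 0% = growth of vehicle-treated yeast cultures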; details: S. cerevisiae wt2 strain growth inhibition, stronger effect = higher value
Outline: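 Values express reduction in yeast growth under compound treatment, referenced to vehicle-treated cells.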

[12] = NCI Yeast Anticancer Drug Screen. Data for the mlh1 strain (AID 171);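 note: 0% = growth of vehicle-treated control cultures of the same strain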; details: S. cerevisiae mlh1 strain growth inhibition, stronger effect = higher value
Outline: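 Steps: expose the defined-mutant yeast strain to compound; expose a parallel culture to vehicle; measure growth; express compound effect as inhibition relative to the vehicle culture.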

[13] = NCI Yeast Anticancer Drug Screen. Data for the sgs1 strain (AID 173);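 note: 0% = growth of vehicle-only control cultures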; details: S. cerevisiae sgs1 mutant, stronger effect = higher value
Outline: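 Treat defined-mutant yeast with compound; measure growth; calculate inhibition relative to vehicle-treated cells.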

[14] = NCI Yeast Anticancer Drug Screen. Data for the mlh1 rad18 strain (AID 175); details: S. cerevisiae mlh1 rad18 strain growth inhibition, stronger effect = higher value
Outline: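 Test agents were incubated with a yeast strain of defined genotype (DNA damage repair defect). Inhibition of growth was derived by comparison with vehicle-exposed cultures.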

[15] = NCI Yeast Anticancer Drug Screen. Data for the rad18 strain (AID 177); details: S. cerevisiae rad18 mutant growth inhibition, stronger effect = higher value
Outline: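 A genetically defined yeast mutant impaired in DNA damage repair was treated with test compounds, then its growth was measured against cultures receiving vehicle alone.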

[16] = at 5.0 µM (retest, dose inferred, filed as 0.5)
[17] = at 50.0 µM (retest, dose inferred, filed as 5.0)

Measured: growth inhibition

CC(C)NCCCNc1c2ccccc2nc2cccc([N+](=O)[O-])c12
active: [1]; at 1.2 µM 93% | [1]; at 3.7 µM 96% | [1]; at 11.0 µM 97% | [1]; at 33.0 µM 97% | [1]; at 100.0 µM 97% | [2]; at 1.2 µM 86% | [2]; at 3.7 µM 93% | [2]; at 11.0 µM 95% | [2]; at 33.0 µM 96% | [2]; at 100.0 µM 97% | [3]; at 33.0 µM 92% | [3]; at 100.0 µM 96% | [4]; at 1.2 µM 90% | [4]; at 3.7 µM 93% | [4]; [16] 95% | [4]; at 11.0 µM 95% | [4]; at 33.0 µM 96% | [4]; [17] 99% | [4]; at 50.0 µM 83.3% | [4]; at 100.0 µM 97% | [5]; at 1.2 µM 94% | [5]; at 3.7 µM 97% | [5]; [16] 93% | [5]; at 11.0 µM 97% | [5]; at 33.0 µM 98% | [5]; [17] 98% | [5]; at 50.0 µM 86.5% | [5]; at 100.0 µM 98% | [6]; at 1.2 µM 98% | [6]; at 3.7 µM 98% | [6]; at 11.0 µM 97% | [6]; at 33.0 µM 99% | [6]; at 100.0 µM 99% | [7]; [16] 94% | [7]; [17] 98% | [7]; at 50.0 µM 80.8% | [8]; at 3.7 µM 88% | [8]; at 11.0 µM 96% | [8]; at 33.0 µM 97% | [8]; at 100.0 µM 98% | [9]; [16] 98% | [9]; [17] 99% | [9]; at 50.0 µM 85.7% | [10]; at 11.0 µM 90% | [10]; at 33.0 µM 96% | [10]; [17] 99% | [10]; at 100.0 µM 96% | [11]; at 3.7 µM 74% | [11]; at 11.0 µM 94% | [11]; at 33.0 µM 97% | [11]; at 100.0 µM 97% | [12]; at 3.7 µM 75% | [12]; at 11.0 µM 91% | [12]; at 33.0 µM 95% | [12]; at 100.0 µM 96% | [13]; at 1.2 µM 92% | [13]; at 3.7 µM 94% | [13]; at 11.0 µM 96% | [13]; at 33.0 µM 97% | [13]; at 100.0 µM 98% | [14]; [16] 97% | [14]; [17] 99% | [14]; at 50.0 µM 77% | [15]; at 1.2 µM 97% | [15]; at 3.7 µM 96% | [15]; at 11.0 µM 97% | [15]; at 33.0 µM 97% | [15]; at 100.0 µM 97%
inactive: [3]; at 1.2 µM -1% | [3]; at 3.7 µM 38% | [3]; at 11.0 µM 58% | [8]; at 1.2 µM 35% | [10]; at 1.2 µM -11% | [10]; at 3.7 µM 53% | [10]; [16] -4% | [10]; at 50.0 µM 66.8% | [11]; at 1.2 µM 28% | [12]; at 1.2 µM 28%
